# GCN5L2 inh: qHTS Assay for Inhibitors of GCN5L2. Potency, µM (highest dose often 58.9 µM), usual class: inhibitors. GCN5L2 HAT assay, ThioGlo1 CoA-SH fluorescence. AID 504327, 2011. actives 0.21% (n = 390,000). Histone acetyltransferase KAT2A (Homo sapiens), Q92830
# Target sequence (Q92830 whole entry, looked up): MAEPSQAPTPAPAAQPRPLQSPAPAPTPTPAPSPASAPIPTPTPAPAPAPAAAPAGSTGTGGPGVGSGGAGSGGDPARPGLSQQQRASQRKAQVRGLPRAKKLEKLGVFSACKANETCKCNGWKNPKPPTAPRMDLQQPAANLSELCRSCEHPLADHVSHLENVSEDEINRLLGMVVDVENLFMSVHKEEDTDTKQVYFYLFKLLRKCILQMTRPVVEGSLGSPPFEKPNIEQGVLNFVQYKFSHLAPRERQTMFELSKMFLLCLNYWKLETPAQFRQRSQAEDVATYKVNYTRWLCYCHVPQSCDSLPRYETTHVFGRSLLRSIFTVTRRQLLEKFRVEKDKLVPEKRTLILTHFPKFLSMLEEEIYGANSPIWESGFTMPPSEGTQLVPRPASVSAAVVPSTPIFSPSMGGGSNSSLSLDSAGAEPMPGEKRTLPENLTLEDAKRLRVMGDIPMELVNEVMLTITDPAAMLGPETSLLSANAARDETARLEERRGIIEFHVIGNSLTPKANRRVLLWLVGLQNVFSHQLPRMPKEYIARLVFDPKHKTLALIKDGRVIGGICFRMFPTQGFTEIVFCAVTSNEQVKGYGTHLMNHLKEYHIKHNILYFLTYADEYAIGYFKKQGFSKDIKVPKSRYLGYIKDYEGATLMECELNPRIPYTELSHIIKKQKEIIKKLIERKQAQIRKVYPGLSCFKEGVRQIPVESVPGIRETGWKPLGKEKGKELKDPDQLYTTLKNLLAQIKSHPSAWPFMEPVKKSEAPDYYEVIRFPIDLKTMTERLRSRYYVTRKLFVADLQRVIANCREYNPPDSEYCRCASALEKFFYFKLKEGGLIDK
#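 GCN5L2 (20nM final) in 50mM HEPES, 0.1mM EDTA pH 7.5, 0.01% Tween-20 was preincubated 15 min at room temperature with compound, then given ThioGlo1 (50uM), H3(1-25) peptide (75uM) and acetyl-CoA (70uM); CoA-thiol fluorescence (Ex340/Em540) was read at 0 and 20 min.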
# PI4K2A inh: qHTS for small molecular inhibitors of PI4K2A. Phosphatidylinositol 4-kinase type 2-alpha (Homo sapiens), Q9BTU6. purified PI4K2A, ADP-Glo luminescence, 1 h; active compounds read low. activity change, negative = inhibition, % at 76.9 µM. actives 0.13% (n = 420,000); in the data active means activity change below about -50%; inconclusive means mostly about -30% to -49%
#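 In this quantitative HTS, ADP production by PI4K2A was quantified luminescently after 1 h at ambient temperature; 100 microM adenosine served as plate-quality control.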
# VDR inh: Inhibitors of the vitamin D receptor (VDR): qHTS | Vitamin D3 receptor (Homo sapiens), P11473 | VDR-SRC2-3 peptide fluorescence polarization, 2 h | Potency, µM, most hits filed as inhibitors | actives 0.93% (n = 400,000) | AID 504847, 2011
#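 Compounds are added to VDR with labelled SRC2-3 coactivator peptide and held 2 h at room temperature. Inhibition of the VDR–peptide interaction is then read as a change in fluorescence polarization.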
# PLK1 PBD block: qHTS for Inhibitors of PLK1-PDB (polo-like kinase 1 - polo-box domain): Primary Screen | Plk1 PBD binding of FITC phosphopeptide, fluorescence polarization | actives 2.8% (n = 360,000) | Serine/threonine-protein kinase PLK1 (Homo sapiens), P53350 | AID 720504, 2013 | Potency, µM, usual class: inhibitors; further: series mostly up to about 57 µM; nearly all actives have a fitted effect of over 65% in size
# GLS inh: qHTS for Inhibitors of Glutaminase (GLS) | GLS enzymatic activity, qHTS titration | Potency, µM (doses to about 45.5 µM), usual class: inhibitors | actives 0.21% (n = 410,000) | AID 624170, 2012
#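 Coupled fluorescence readout: glutamate oxidase/HRP/Amplex Red detect glutamate formed by hKGA from L-glutamine (1 mM solution added). Buffer 45 mM KH2PO4 pH 8.2, 0.02% Tween-20; reads at t0 and 30 min RT.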
# A number is an active result; 0 = inactive; ? = inconclusive; - = no result given; [ ] = another dose, or the depositor's remark. A selection: hits, their analogues and other compounds. The true share with any hit is near 3.1%. Unless noted, the call rests on the fitted dose curve; in most records, active means well fitted curve in the direction sought with a large enough effect; inconclusive means small, poorly fitted or top-dose-only effect, or another doubt; inactive means no such curve, though single readings can be large; an effect the other way counts as inactive or inconclusive.
SMILES,GCN5L2 inh,PI4K2A inh,VDR inh,PLK1 PBD block,GLS inh
N#Cc1c[nH]n2c(NC3CCCC3)c(-c3ccc(Cl)cc3)nc12,0,0,0,-,?
CC1/C=C/C=C/C=C/C=C/C=C/C=C/C=C/C(OC2OC(C)C(O)C(N)C2O)CC2O[C@@](O)(CC(O)CC(O)C(O)CCC(O)CC(O)CC(=O)OC(C)[C@H](C)C1O)CC(O)C2C(=O)O (stereo partly specified),0,-,50.1µM,-,-
Cc1nc(-c2cccc(S(=O)(=O)N3CCOCC3)c2)cs1,0,0,?,9.5µM,0
CN(c1ccc(C(=O)N2CCN(c3ccc(F)cc3)CC2)cc1)S(C)(=O)=O,0,0,0,3.36µM,0
C#CCNC(=O)C[C@H]1C[C@@]2(C(=O)OC)C(=C[C@H](C3CCCC3)O[C@@H]2C)N(CCc2ccc(OC)c(OC)c2)C1=O,-,0,-,-,-
CC1(C)CC(=O)C2=C(C1)OC(N)=C(C#N)C2C#Cc1ccccc1 (stereo unspecified),0,0,45µM,11µM,0
Cc1ccc(C)c(S(=O)(=O)NCc2ccncc2)c1,3.16µM,0,0,0,0
CC=CCn1c(SCc2ccccc2)nc2c1c(=O)[nH]c(=O)n2C,-,0,-,26.7µM,0
CN(Cc1ccccc1)c1nc(-c2cccc([N+](=O)[O-])c2)nc2ccccc12,0,0,?,27µM,?
CCCCCCCCCCCCCCCCCCN(C)C,-,0,-,-,-
CC(=O)c1ccc(NS(=O)(=O)c2ccccc2)cc1,0,0,0,0,0
NC(=NCc1ccc(Cl)cc1Cl)NC(=O)c1nc(Cl)c(N)nc1N,0,-,0,-,-
Cc1n[nH]c(=O)nc1NCC1CCCO1 (stereo unspecified),0,0,0,27µM,0
O=c1c2cc3cccnc3nc2ncn1Cc1cccs1,-,0,-,-,-
CCOC(=O)c1c(NC(=O)c2ccccc2)sc2c1CCc1ccccc1-2,0,0,71µM,6.7µM,0
O=C(N/N=C/c1ccc(N2CCOCC2)cc1)c1ccncc1,0,0,0,0,0
Cc1ccc(C(=O)Sc2cccccc2=O)cc1,0,0,20µM,2.67µM,0
O=C(CSc1nnc(CNC(=O)c2ccco2)o1)Nc1ccccc1F,0,0,0,21µM,0
Cc1ccc(N2C3=C(C(=O)CC(C)(C)C3)C(c3cn(C)nc3C)C3=C2CC(C)(C)CC3=O)cc1,-,0,20µM,3.8µM,?
Cc1ccccc1NN=Nc1nc2c([nH]1)c(=O)n(C)c(=O)n2C,0,0,0,?,0
c1ccc2[nH]c(CN3CCOCC3)nc2c1,0,0,0,0,0
Oc1cccc(-c2nnc(-c3cccc(O)c3)nn2)c1,-,-66,0,0,0
COc1ccc(N2C(=O)CC(Sc3n[nH]c(-c4ccccc4)n3)C2=O)cc1 (stereo unspecified),0,0,0,26.7µM,?
Cc1ccc(NC(=S)NNC(=S)Nc2cccc(C(F)(F)F)c2)cc1,?,0,28.2µM,18.9µM,0
CN(C)/C=C1/NC(=S)NC1=O,0,0,0,0,10µM
SMILES,GCN5L2 inh,PI4K2A inh,VDR inh,PLK1 PBD block,GLS inh
O=C(O)c1ccccc1SC1CC(=O)N(c2cccc3ccccc23)C1=O (stereo unspecified),0,0,0,29.9µM,0
Cc1noc(C)c1-c1cc(N(C)Cc2ccco2)ncn1,?,-,32µM,-,-
Cc1ccccc1Cn1cc(CCC(=O)NC(C)c2ccccc2)c2ccccc21 (stereo unspecified),0,0,0,-,0
O=C(NCc1cccnc1)/C(=C/c1ccc(-c2ccc(Cl)cc2)o1)S(=O)(=O)c1ccccc1,0,0,22.4µM,?,0
O=C(COc1cccc(NC(=O)c2cccc([N+](=O)[O-])c2)c1)c1ccc(F)cc1,0,0,0,0,0
CCOc1ccc(NC(=O)CN2C(=O)COc3ccc(S(=O)(=O)N4CCCC4)cc32)cc1,0,0,0,0,0
O=C(Cc1nc(=O)c2ccccc2s1)Nc1ccccc1,0,0,0,0,0
Cc1ccc(-n2c(N)c(C(=O)N3CCCCC3)sc2=S)cc1,0[0.501 µM],0,?,24µM,0
CN1CCN(C(=S)Nc2ccc(S(N)(=O)=O)cc2)CC1,0,0,0,27µM,0
CCc1cc(=O)oc2c3c(cc(OCC(=O)NCCCC(=O)O)c12)OC(C)(C)CC3,10µM,0,0,0,0
COc1ccc(NC(=O)N(Cc2ccco2)C2CCN(C(C)=O)CC2)c(OC)c1,0,0,0,-,0
CCOC(=O)c1c(NC(=O)Cn2nc(C(F)(F)F)cc2C)sc(C)c1C,0,0,0,26.7µM,0
Cc1ccc(NC(=O)CSc2ccc(C(N)=O)cc2[N+](=O)[O-])cc1C,0,0,22.4µM,2.99µM,?
COCCN(C(=O)Cc1ccc(OC)c(OC)c1)c1nc(-c2cc(OC)ccc2OC)cs1,0,0,0,0,0
Cc1[nH]c(=S)[nH]c(=O)c1Cc1c(O)ccc2ccccc12,-,0,0,?,0
O=C(NCCO)c1ccc(Oc2ccc(C(F)(F)F)cc2[N+](=O)[O-])cc1,0,0,0,0,0
O=C(Nc1ccc(F)cc1F)c1noc2c1CCc1ccccc1-2,0,0,0,-,?
NC(=O)c1cc[n+](CC2=C(C(=O)O)N3C(=O)[C@@H](NC(=O)[C@H](c4ccccc4)S(=O)(=O)[O-])[C@@H]3SC2)cc1,0,-,?,-,?
COc1ccc2c(c1)c(=O)oc1c(C)c(OCc3ccc(C(=O)O)cc3)ccc12,0,0,0,30µM,?
O=C(NC(=S)Nc1ccccc1C(=O)O)c1cncc(Br)c1,0,0,50.1µM,9.47µM,0
CCOc1ccccc1-n1c(N)c(C(N)=O)sc1=S,0,0,0,?,0
CCc1ccc(NCc2cc3cc(OC)c(OC)cc3n(CC(=O)Nc3ccc(F)cc3)c2=O)cc1,0,0,0,-,?
COc1cccc2cc(C(=O)CS(=O)(=O)c3ccc(C(C)(C)C)cc3)c(=O)oc12,0,0,0,7.5µM,0
Cc1ccc(S(=O)(=O)Nc2ccc(C(N)=O)cc2)cc1[N+](=O)[O-],?,0,?,15µM,?
COc1ccc(N2CCN(C(=O)C(C)n3c(=O)cc(C(F)(F)F)c4c(C)nn(C)c43)CC2)cc1 (stereo unspecified),0,0,0,-,0
COc1cc(-n2c(C)nc3cc(C(=O)N4CCCN(C(C)=O)CC4)ccc32)cc(OC)c1OC,-,0,-,-,-
COC(=O)[C@]12CCCCC=C1N(Cc1ccc(OC)cc1)C(=O)[C@@H]2CC(=O)NCC12CC3CC(CC(C3)C1)C2,-,0,-,-,-
COc1ccc2nc(SCc3ncc(C)c(OC)c3C)[nH]c2c1,-,0,-,-,-
C=CCOc1c(CNc2ccc3[nH]c(=O)[nH]c3c2)cccc1OC,0,0,0,26.7µM,0
COc1ccc2c(c1)CCCC2NS(=O)(=O)OCC(Cl)(Cl)Cl (stereo unspecified),0,0,0,0,0

# Compound activity from PubChem BioAssay.
